Mito fusion yeast – qHTS Assay for Small Molecule Inhibitors of Mitochondrial Division or Activators of Mitochondrial Fusion | S. cerevisiae fusion-defective mutant growth rescue, CellTiterGlo 48 h | Potency, µM (series often up to 46.1 µM), for inactives: at the top dose growth rescue (activation), actives largely listed as activators | 320,000 tested, 0.23% active | AID 485298, 2010; note: % of control where 0% means no effect; nearly all actives have a fitted effect of over 45% in size
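Compounds are tested for their ability to restore growth of mitochondrial fusion-defective yeast strains at non-permissive 37C in YPEG medium over 48 hours. Viability is quantified by luciferase luminescence.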
FUS suppressor – qHTS for Suppressors of FUS Proteinopathy: Primary screen using FUS-linked yeast assay; S. cerevisiae FUS-expressing, growth rescue, OD600, 24 h; Potency, µM (series often up to 76.6 µM), most hits filed as activators; 390,000 tested, 0.24% active; AID 1347120, 2019;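 note: plate controls were DMSO vehicle for no effect and reference control for full effect; nearly all actives have a fitted effect of over 55% in size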
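Cultures pregrown in 2.5% raffinose medium are shifted to minimal medium containing 2% galactose to express toxic FUS. Compounds are tested at several concentrations. After 24hr at 30C, growth is quantified at 600 nm absorbance.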
aSyn yeast inh – qHTS of alpha-syn Inhibitors; 370,000 tested, 0.14% active; Yeast expressing alpha-synuclein, growth rescue, BacTiter-Glo, 24 h; Potency, µM (titrated, usually from 46.1 µM), for inactives: at the top dose growth rescue (activation), actives largely listed as activators; note: % of control where 0% means no effect; nearly all actives have a fitted effect of over 65% in size
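Rescue of yeast growth: cells expressing toxic alpha-synuclein, induced in galactose at OD600 0.02, incubated with compound 24 h at 30 C. ATP luminescence quantified growth; inhibitors of toxicity appear as activators.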
TDP43 rescue – qHTS of TDP-43 Inhibitors; AID 652104, 2013; TDP-43 expressing yeast growth rescue, BacTiter-Glo, 24 h; Potency, µM (highest dose often 46.1 µM), without a hit: at the highest dose growth rescue (activation), most hits filed as activators; 410,000 tested, 1.8% active; note: % of control where 0% means no effect; nearly all actives have a fitted effect of over 50% in size
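Yeast expressing TDP-43 (pregrown in raffinose, seeded at OD600=0.02 in galactose medium) exposed to compounds 24 hr at 30 deg C. Growth read by BacTiter-Glo luminescence; rescue of toxicity appears as increased signal.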
Abeta rescue – qHTS for compounds that reverse cellular toxicity of Amyloid beta (A-beta) peptide in yeast: Primary Screen | yeast expressing A-beta42, growth rescue, OD600, 48 h; response scale: 0% DMSO, 100% iron-clioquinol control | Potency, µM (highest dose often 46.1 µM), most hits filed as activators | 410,000 tested, 0.063% active; note: nearly all actives have a fitted effect of over 55% in size
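Growth rescue measured by 600 nm absorbance after 48 h yeast culture at 30 C with compound. Values normalized between DMSO and an equimolar ferric chloride plus clioquinol control.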
An asterisk follows results filed as active; [ ] = dose if it differs, or a comment. Most compounds without a hit are left out; they make up all but 2.2% or so of the library. Calls come from the whole dose curve; as a rule, active = well fitted curve in the direction sought with a large enough effect; inconclusive = small, poorly fitted or top-dose-only effect, or another doubt; inactive = no such curve, though single readings can be large; an effect the other way counts as inactive or inconclusive. Potency is the fitted concentration of half-maximal effect.

Results for CCOC(=O)CCS(=O)(=O)c1nc(-c2ccccc2)cc(C(F)(F)F)n1 ?
Mito fusion yeast: -26.2%; aSyn yeast inh: -5.7%; TDP43 rescue: 15.8µM*; Abeta rescue: inactive

What do the screens show for `CC(=O)Nc1ccc(C(=O)OCc2ccccc2Cl)cc1`?
Mito fusion yeast: 16.3%; FUS suppressor: inactive; aSyn yeast inh: -25.2%; TDP43 rescue: 20µM*; Abeta rescue: inactive

How did C[C@@H](C(=O)NCCc1ccccc1F)N1C(=O)N2CCc3c([nH]c4ccccc34)[C@@]2(C)C1=O do in these assays?
Mito fusion yeast: -2.5%; FUS suppressor: inactive; aSyn yeast inh: inconclusive; TDP43 rescue: 11.8%; Abeta rescue: inactive

How did Cc1ccc(C(c2sc3nc(-c4ccco4)nn3c2O)N2CCOCC2)cc1 (stereo unspecified) do in these assays?
FUS suppressor: inactive; TDP43 rescue: 0.0%; Abeta rescue: inactive

How did Nc1cc([N+](=O)[O-])ccc1OCc1ccccc1 do in these assays?
aSyn yeast inh: 1.3%; TDP43 rescue: inconclusive; Abeta rescue: inactive

What do the screens show for `O=C(CCc1nc(-c2ccccc2F)no1)NCCc1cccc(F)c1`?
FUS suppressor: inactive

What do the screens show for `CCOC(=O)c1ccc(NS(=O)(=O)c2cn(C)c(C)n2)cc1`?
FUS suppressor: inactive; aSyn yeast inh: -8.6%; TDP43 rescue: 16.2%; Abeta rescue: inactive

Results for O=[N+]([O-])c1cnc2ccccc2c1Sc1ccccc1 ?
FUS suppressor: inactive

What do the screens show for `COc1nc(NC23CC4CC(CC(C4)C2)C3)nc(OC)n1`?
Mito fusion yeast: -3.4%; FUS suppressor: inactive; aSyn yeast inh: 12.5%; TDP43 rescue: 14.1µM*; Abeta rescue: inactive

Results for CC(C)(C)OC(=O)NCCCCCc1nnc(SCc2cccc(F)c2)o1 ?
Mito fusion yeast: 4.2%; FUS suppressor: inactive; aSyn yeast inh: 3.1%; TDP43 rescue: 25.1µM*; Abeta rescue: inactive

How did CCCOc1ccc(C(=O)NNC(=S)NC(C)=O)cc1 do in these assays?
Mito fusion yeast: -26.3%; FUS suppressor: inactive; aSyn yeast inh: 3.98µM*; TDP43 rescue: 11.2µM*; Abeta rescue: inconclusive

How did CCn1cc2nc(SCc3cccc(C(F)(F)F)c3)n(Cc3ccc(Cl)cc3)c(=O)c2n1 do in these assays?
FUS suppressor: inactive; TDP43 rescue: -7.2%; Abeta rescue: inactive

What do the screens show for `O=c1ccc2ccccc2c2ccccc12`?
FUS suppressor: inactive; aSyn yeast inh: inconclusive; TDP43 rescue: 3.16µM*; Abeta rescue: inactive

How did Cc1cc(C)c(COc2ccc(/C=N/n3c(C)n[nH]c3=S)cc2)c(C)c1 do in these assays?
Mito fusion yeast: 2.9%; FUS suppressor: inactive; aSyn yeast inh: 1.0%; TDP43 rescue: 20µM*; Abeta rescue: inconclusive

Results for CCc1c(C)nc2ncnn2c1NC1CCCc2ccccc21 (stereo unspecified) ?
Mito fusion yeast: -9.6%; FUS suppressor: inactive; aSyn yeast inh: 7.7%; TDP43 rescue: 22.3%; Abeta rescue: 12.6µM*

Results for COc1ccccc1N1CCN(C(=O)c2cccc(Oc3ccccc3)c2)CC1 ?
Mito fusion yeast: -34.5%; FUS suppressor: inactive; aSyn yeast inh: 4.6%; TDP43 rescue: 35.5µM*; Abeta rescue: inactive

What do the screens show for `CC(C)(C)NC(=O)C(c1ccncc1)n1c(=O)c(-c2cc3ccccc3[nH]2)nc2ccccc21` (stereo unspecified)?
FUS suppressor: inconclusive; aSyn yeast inh: inconclusive; TDP43 rescue: 22.6%; Abeta rescue: inactive

What do the screens show for `Cc1ccc(C(=O)Nc2nc(C(C)(C)C)cs2)s1`?
Mito fusion yeast: 10.6%; FUS suppressor: inactive; aSyn yeast inh: -37.7%; TDP43 rescue: 14.1µM*; Abeta rescue: inactive

What do the screens show for `O=C(NC1(C(F)(F)F)N=C(c2ccccc2)N(Cc2ccccc2)C1=O)c1ccc(F)cc1` (stereo unspecified)?
FUS suppressor: inactive; TDP43 rescue: 6.2%; Abeta rescue: inactive

How did O=C(NCc1ccccc1)O[C@H]1CC[C@@]23CCCN2C(=O)CCC[C@H]3C1 do in these assays?
FUS suppressor: inactive

What do the screens show for `Clc1ccc(-c2nc3ccc(Cl)cn3c2Cc2cccc(Cl)c2)cc1`?
FUS suppressor: inconclusive; aSyn yeast inh: -1.2%; TDP43 rescue: 25.1µM*; Abeta rescue: inactive

How did CCc1nc2nc(C)cc(Nc3cc(C)ccc3C)n2n1 do in these assays?
FUS suppressor: inactive; TDP43 rescue: 20µM*; Abeta rescue: inactive

How did Oc1ccc(-c2csc(Nc3ccccn3)n2)cc1 do in these assays?
Mito fusion yeast: -4.4%; FUS suppressor: inactive; aSyn yeast inh: -13.8%; TDP43 rescue: inconclusive; Abeta rescue: inactive

Results for Cc1cccc(C(=O)N2CCC(=O)N([C@H](COCc3cccc(Cl)c3)Cc3ccccc3)CC2)c1 ?
FUS suppressor: inconclusive; aSyn yeast inh: inconclusive; TDP43 rescue: 35.5µM*; Abeta rescue: inactive

How did CS(=O)(=O)c1nc(-c2ccc(F)cc2)cc(C(F)(F)F)n1 do in these assays?
Mito fusion yeast: -30.9%; FUS suppressor: inactive; aSyn yeast inh: 8.3%; TDP43 rescue: -2.8%[0.397 µM]; Abeta rescue: inactive

How did CC(C)(C)c1ccc(OCCn2c(CCNC(=O)C3CCCCC3)nc3ccccc32)cc1 do in these assays?
aSyn yeast inh: -39.6%

How did COc1ccc(-n2ncc(C(=O)NCc3ccc4c(c3)OCO4)c2C2CCN(C(=O)OC(C)(C)C)CC2)cc1 do in these assays?
FUS suppressor: 31.6µM*; TDP43 rescue: 29.7%; Abeta rescue: inactive

Results for COc1ccc(C=C(C(=O)c2ccccc2)C(=O)c2ccccc2)cc1 ?
FUS suppressor: inactive; aSyn yeast inh: 6.3%; TDP43 rescue: 14.1µM*; Abeta rescue: inactive

What do the screens show for `NC(=O)c1cc(Cc2ccccc2)sc1NC(=O)c1ccco1`?
Mito fusion yeast: 15.8µM*; FUS suppressor: inactive; aSyn yeast inh: -16.5%; TDP43 rescue: inconclusive; Abeta rescue: inactive

What do the screens show for `COc1cccc(N2CCN(C(=O)C3CCN(S(=O)(=O)c4cn(C)cn4)CC3)CC2)c1`?
FUS suppressor: inactive; TDP43 rescue: 1.2%; Abeta rescue: inactive

How did O=C(CSc1nnc(-c2ccc(F)cc2)o1)N1CCCc2ccccc21 do in these assays?
FUS suppressor: inactive; TDP43 rescue: 20µM*; Abeta rescue: inactive

Results for Cc1nn(CC(=O)NC2CC2)c(=O)c2cc3cc(F)ccc3n12 ?
FUS suppressor: inactive; TDP43 rescue: 9.5%; Abeta rescue: inactive
